The text below walks through data of the supplement of paper PMC10681739.

This assay deals with T1, ETS1 (UniProt P14921).
T1 sequence: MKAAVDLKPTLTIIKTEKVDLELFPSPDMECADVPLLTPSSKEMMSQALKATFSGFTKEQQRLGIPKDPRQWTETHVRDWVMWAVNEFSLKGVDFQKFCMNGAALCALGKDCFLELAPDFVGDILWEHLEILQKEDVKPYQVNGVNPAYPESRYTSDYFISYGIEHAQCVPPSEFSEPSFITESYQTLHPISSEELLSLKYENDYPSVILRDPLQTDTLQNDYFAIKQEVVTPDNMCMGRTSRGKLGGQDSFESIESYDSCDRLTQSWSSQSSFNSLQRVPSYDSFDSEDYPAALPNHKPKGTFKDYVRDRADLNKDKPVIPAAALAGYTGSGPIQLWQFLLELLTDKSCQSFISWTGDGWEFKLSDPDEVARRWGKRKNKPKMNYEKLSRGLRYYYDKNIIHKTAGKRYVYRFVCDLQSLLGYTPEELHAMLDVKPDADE
The assay is described as follows: ETS1 binding intensity (PBM fluorescence) in presence of RUNX1, normalised to ETS1-only experiment (arbitrary fluorescence units); higher = stronger binding. Conditions: ETS1 concentration 1 nM; RUNX1 concentration 25 nM.
For the sequence CGAAGAGGAAGCCCCTGTATCACCCCACAAGAAGCC, the ETS1 binding intensity worked out at 555.
Consider GTACGCTCTTCACTTCCCGTACCCGCGCCCGGCAGG, for which the ETS1 binding intensity amounted to 634.
As to TTCTGGACATGCTTCCTGTGGCTTCTCTCCTGCGCT, the ETS1 binding intensity turned out to be 598.
Regarding TGGTTAAGCAGTGCAGGATGTGGGCTGCACTGCTAA, the ETS1 binding intensity was determined as 3930.
As for GCAGGAAGACTAACACAAAACCATCAAACCACTCTG, the ETS1 binding intensity was 543.
In the case of GGCGGAAGCTGCCGCTGCCTTGCGCCCCCACACACG, the ETS1 binding intensity stood at 685.
For GAAACCTCACTCTGAGGATGTGGGTTCTGCCTTCTT, the ETS1 binding intensity is 1710.
In the case of GGGGGAATGTAGGAAGTATCATCGCCCACAAGAAAG, the ETS1 binding intensity is 807.
Next, CCGCCCACTTCCGTGTGGCCGCCGATTGGTTTTGCC: 516; TAAATAGGAAGTCAGAGTTTACTGCCGAACCCACAG: 523.
Regarding CTTGCTTGAGTCACAGGAAACCACTCAGAGGCTAAC, the ETS1 binding intensity came out at 2860.
Regarding GCAGGGGCCCATTTCCTGCCACAAGCCCACACAGGA, the ETS1 binding intensity is 1280.
On to AGCCCTCTGCAACTTCCCGGCCCCACAGCCCCACCC, for which the ETS1 binding intensity came to 575.
As to GCAGAACCAGAAACAGGATGTGGGTTCCCCTTTAAG, the ETS1 binding intensity was determined as 18900.
Next, CCTGAGCGCCCGGAAGGAAGGCTGTGGTAGGTTGTC: 1570; TCCAGCCGGACGCGATGCCTGGAGGCTGCGGGCGCC: 597; AAAACAACTTCCTTCCCCTCTCTCTCCACCACAGTC: 560.
Consider TCGGAACGGAAGGGAGGCACGAAACCGCGAGTGGAG, for which the ETS1 binding intensity was 1840.
Next, GTGCGGCGGGAAACGCGTTCCCCGGCAACCGCGCCC: 479; GGAGCAGGAAGCGTCGCCGGGGGGCCCACAAGGGTA: 614.
For the sequence ACGTAGACAGGAAAGTAATGTGGTTCAGGACTGAGT, the ETS1 binding intensity amounted to 766.
On to AGGAGTGAGGAAGTGAGGCTGGCCTTGTGGGTGTGG, for which the ETS1 binding intensity was determined as 748.
Consider ACGCCGCGCATCCGCGCTTTACGGCGGCCGCAAAAT, for which the ETS1 binding intensity was 563.
